This note sets out measurements from PubChem BioAssay.

Activity calls are given as the source filed them.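 Rule for the calls, unless noted: active = inhibition of the reporter signal at or above 50%; inactive = inhibition below 50%.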

By inhibition is commonly meant the change of the read-out against control, counted positive when it falls.

The nature of assay [1]: inhibitors of TNFa-induced NFkB p65 translocation, primary screen, imaging, HUVEC, MLSMR starter and 10KST1 sets (AID 438;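 active = inhibition above 20% together with a positive visual image hit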;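 note: compound added about 3h40 before a 20 min TNFalpha stimulation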;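 for inhibition: signal is the nuclear over cytoplasmic p65 intensity ratio per well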). To be noted: HUVEC TNFa-induced p65 nuclear translocation; cell count: measured here: nuclei count (cytotoxicity indicator), at 2.08 µM; inhibition: at 2 µM, stronger effect = higher value, 0% TNFa-plus-vehicle, 100% no-TNFa wells.
The nature of assay [2]: inhibitors of mutant huntingtin aggregation, primary screen, imaging, exon1htt(103Q)mCFP cells, high-content imaging (AID 483;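 active = visual image review flags a hit and inhibition of aggregation exceeds 20%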;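 note: compound exposure lasted 3 days before fixation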;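 for nuclei count: percent of the per-plate median nuclei count of sample wells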). The conditions noted are these: exon1htt(103Q)mCFP cell line, aggregate imaging, at 2 µM; inhibition of aggregation: stronger effect = higher value; nuclei count: measured here: cell count, toxicity.
Assay [3] in a line: inhibitors of E-selectin induction by TNFa, primary screen, imaging, HUVEC, immunofluorescence, MLSMR starter and 10KST1 sets (AID 487;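 active = visually confirmed hit in the image check and inhibition above 20%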;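 for inhibition: signal is fraction of cell area covered by stained E-selectin grains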;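 for nuclei count: 100% = median nuclei count of all wells on the same plate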). To be noted: HUVEC TNFalpha-induced E-selectin immunofluorescence imaging, at 2 µM; inhibition: stronger effect = higher value; nuclei count: measured here: cell number, toxicity.
The target of assay [4] is Voltage-gated potassium channel subunit beta-2 (Rattus norvegicus) (UniProt P62483). Nature of the assay: KvBeta enzyme negative modulators, primary screen, biochemical, NADPH fluorescence (AID 622;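 active = fluorescence slope higher than the sample average by over 3 SD, cut at about -0.22 in these data, passing the limit was not always enough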;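 note: slope of raw intensity against log time taken from 70 to 1610 s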). The conditions noted are these: recombinant KvBeta, 4-cyanobenzaldehyde reduction, at 10 µM, stronger effect = higher value.
Voltage-gated potassium channel subunit beta-2 (Rattus norvegicus), sequence (P62483 whole entry, looked up): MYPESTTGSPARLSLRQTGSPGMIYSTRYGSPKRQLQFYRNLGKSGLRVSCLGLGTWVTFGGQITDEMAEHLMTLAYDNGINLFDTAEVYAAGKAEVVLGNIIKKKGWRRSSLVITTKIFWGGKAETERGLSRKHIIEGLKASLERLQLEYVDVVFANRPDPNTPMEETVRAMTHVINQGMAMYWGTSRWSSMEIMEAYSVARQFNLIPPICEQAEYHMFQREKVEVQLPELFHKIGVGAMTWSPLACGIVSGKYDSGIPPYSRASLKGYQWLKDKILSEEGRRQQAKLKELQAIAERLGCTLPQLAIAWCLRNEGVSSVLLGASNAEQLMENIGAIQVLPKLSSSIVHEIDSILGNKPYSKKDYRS
Assay [5] shares this target. In words: KvBeta positive modulators, primary screen, biochemical, NADPH fluorescence (AID 623;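 active = NADPH fluorescence slope more negative than the mean of all samples by about 3 SD, 99.7% confidence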;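 note: fluorescence intensity change per second fitted from 20 to 320 s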). To be noted: Recombinant KvBeta, NADPH fluorescence decrease slope, 10 min; at 10 µM; stronger effect = lower value.
The target of assay [6] is Alpha-2C adrenergic receptor (Homo sapiens) (UniProt P18825). Nature of the assay: modulators of alpha2C/GIRK thallium flux, primary screen, cell-based, HEK293 alpha2C/GIRK1/2 (AID 624;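 active = fluorescence slope after compound addition differing from the mean of all screened samples at 99.7% confidence, in either direction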;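 note: slope of fluorescence ratio to pre-addition baseline per second over 15 to 24 s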). To be noted: thallium flux BTC fluorescence, at 10 µM, actives lie on both sides.
Alpha-2C adrenergic receptor (Homo sapiens), sequence (P18825 whole entry, looked up): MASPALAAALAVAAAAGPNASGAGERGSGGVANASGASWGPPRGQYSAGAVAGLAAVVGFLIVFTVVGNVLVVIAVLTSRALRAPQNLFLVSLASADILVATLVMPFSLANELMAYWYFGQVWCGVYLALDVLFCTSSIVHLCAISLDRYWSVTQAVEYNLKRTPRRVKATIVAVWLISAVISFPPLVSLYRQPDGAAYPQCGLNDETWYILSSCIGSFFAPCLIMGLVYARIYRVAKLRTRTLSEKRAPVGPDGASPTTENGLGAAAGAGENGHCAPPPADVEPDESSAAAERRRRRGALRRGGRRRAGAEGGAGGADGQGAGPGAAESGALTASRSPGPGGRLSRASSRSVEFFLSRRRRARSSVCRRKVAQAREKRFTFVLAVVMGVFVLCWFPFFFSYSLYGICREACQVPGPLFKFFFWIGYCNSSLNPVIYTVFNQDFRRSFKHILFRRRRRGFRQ
Assay [7] can be described thus: inhibitors of Sendai virus-induced IRF3 signaling, primary screen, TLR/RLR signaling modifier project, cell-based, Sendai virus stimulus, luciferase, 10K MLSCN set (AID 602276;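 active = inhibition at or above 50% at 10 µM; inactive = inhibition below 50%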;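 note: firefly luciferase from ISG56 promoter only with Renilla not read in this screen; 0% = Sendai virus plus DMSO and 100% = medium plus DMSO without virus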). The conditions noted are these: HEK293 RL24 IRF3 luciferase reporter, at 10 µM, stronger effect = higher value. (In general: A reporter such as luciferase makes a cellular process visible.)
The nature of assay [8]: inhibitors of poly I:C-induced TLR3 signaling, primary screen, cell-based, poly I:C stimulus, luciferase, 10K MLSCN set (AID 602277). The conditions noted are these: HEK293-TLR3 RL24 IRF3 luciferase reporter, at 10 µM, stronger effect = higher value.

For the compound `Cc1nnc(SCc2ccccc2F)n1NCc1cccs1`, in assay [1], the cell count was determined as 767. The inhibition is -3.9% (inactive) in assay [1], -71% (inactive) in assay [3], -2.84% (inactive) in assay [7] and -9.57% (inactive) in assay [8]. For the same compound, the inhibition of aggregation in assay [2] was -8.1% (inactive). Besides, the nuclei count in assay [2] was 106%; in assay [3], 113%. The fluorescence slope in assay [4] is -0.47 (inactive). Further, the NADPH fluorescence slope in assay [5] is -4.7e-05 (inactive). In assay [6], the slope is 0.00631 (inactive).
Turning to `COc1cccc(-n2c(SCC(=O)Nc3cc(C)on3)nc3c([nH]c4ccccc43)c2=O)c1`, in assay [1], the cell count is 600. Further, the inhibition in assay [1] was 8% (inactive); in assay [3], -41% (inactive); in assay [7], 24% (inactive); in assay [8] it was 28.7% (inactive). Further, in assay [2], the inhibition of aggregation was -10.2% (inactive). Moreover, the nuclei count in assay [2] is 89.7%; in assay [3] it was 118%. In assay [4], the fluorescence slope is -0.539 (inactive). Moreover, in assay [5], the NADPH fluorescence slope was -7.7e-06 (inactive). Besides, the slope in assay [6] is 0.00757 (inactive).
In the case of `CCc1[nH]nc2c1C(c1ccncc1)C(C#N)=C(N)O2` (centres undefined), the cell count in assay [1] stood at 355. For the same compound, the inhibition in assay [1] is 2.9% (inactive); in assay [3], -29.1% (inactive); in assay [7], -2.35% (inactive); in assay [8], 3.94% (inactive). Besides, the inhibition of aggregation in assay [2] was -6% (inactive). Further, the nuclei count in assay [2] came to 109%; in assay [3] it was 123%. For the same compound, the fluorescence slope in assay [4] is -0.507 (inactive). Further, the NADPH fluorescence slope in assay [5] was -3.3e-05 (inactive). In addition, the slope in assay [6] was 0.00643 (inactive).
Consider `CCOc1ccc(S(=O)(=O)N2CCN(c3ccc(C)cc3C)CC2)cc1`, for which, in assay [1], the cell count was found to be 821. The inhibition in assay [1] was 5.7% (inactive); in assay [3], -30.7% (inactive); in assay [7] it was -5.26% (inactive); in assay [8], 11.7% (inactive). Besides, the inhibition of aggregation in assay [2] was -66.1% (inactive). Moreover, the nuclei count in assay [2] was found to be 98.4%; in assay [3] it was 110%. In addition, the fluorescence slope in assay [4] was -0.578 (inactive). Further, the NADPH fluorescence slope in assay [5] is -2.7e-05 (inactive). Moreover, the slope in assay [6] is 0.00897 (inactive).
As to `CC1(C)CC(=O)C(C#N)=C(NCCCO)C1`, in assay [1], the cell count was determined as 471. For the same compound, the inhibition was 5% (inactive) in assay [1], 42.4% (inactive) in assay [3], 11.1% (inactive) in assay [7] and 9.83% (inactive) in assay [8]. Further, the inhibition of aggregation in assay [2] was -2.8% (inactive). For the same compound, the nuclei count in assay [2] stood at 98.2%; in assay [3], 109%. Further, in assay [4], the fluorescence slope is -0.536 (inactive). The NADPH fluorescence slope in assay [5] was -3.8e-05 (inactive). Further, the slope in assay [6] is 0.00419 (inactive).
In the case of `CCOC(=O)Cn1nnnc1C(C(C)C)N(Cc1cc2c(C)cc(C)cc2[nH]c1=O)C1CCCC1` (centres undefined), the cell count in assay [1] worked out at 666. The inhibition was -13.4% (inactive) in assay [1], 39.1% (inactive) in assay [3], -15.9% (inactive) in assay [7] and 10.4% (inactive) in assay [8]. In assay [2], the inhibition of aggregation is -17.6% (inactive). Also, the nuclei count in assay [2] turned out to be 97.7%; in assay [3], 106%. In addition, the fluorescence slope in assay [4] was -0.498 (inactive). The NADPH fluorescence slope in assay [5] is 1.1e-05 (inactive). Further, the slope in assay [6] is 0.0076 (inactive).
In the case of `C=CCn1c(SC(C)C(=O)NC2(C#N)CCCCC2)nnc1-c1ccc(OC)cc1` (centres undefined), the cell count in assay [1] was found to be 612. Further, the inhibition in assay [1] was 9.9% (inactive); in assay [3], -154% (inactive); in assay [7], 22.5% (inactive); in assay [8] it was 21.6% (inactive). Further, the inhibition of aggregation in assay [2] was 6.2% (inactive). The nuclei count in assay [2] turned out to be 95%; in assay [3], 94%. Further, the fluorescence slope in assay [4] is -0.594 (inactive). Besides, the NADPH fluorescence slope in assay [5] is -3.3e-05 (inactive). Moreover, the slope in assay [6] was 0.00361 (inactive).
In the case of `CCOC(=O)c1cc(NC(=O)SCC(=O)O)c(C)nc1C`, the cell count in assay [1] came out at 762. Also, the inhibition was 5.1% (inactive) in assay [1], -99.8% (inactive) in assay [3], 7.76% (inactive) in assay [7] and 9.57% (inactive) in assay [8]. For the same compound, the inhibition of aggregation in assay [2] is -19.7% (inactive). Also, the nuclei count in assay [2] is 111%; in assay [3] it was 128%. Moreover, the fluorescence slope in assay [4] was -0.484 (inactive). Also, the NADPH fluorescence slope in assay [5] was -3.2e-05 (inactive). Also, in assay [6], the slope was 0.0071 (inactive).
Consider `CC(=O)NCc1nc2ccccc2n1C(C)C`, for which, in assay [1], the cell count was 518. The inhibition is 13% (inactive) in assay [1], 6.4% (inactive) in assay [3], 7.73% (inactive) in assay [7] and 21.5% (inactive) in assay [8]. Besides, in assay [2], the inhibition of aggregation was 15.8% (inactive). Further, the values for the nuclei count in assay [2] and in assay [3] were 110% and 119%, respectively. Besides, in assay [4], the fluorescence slope is -0.575 (inactive). Also, the NADPH fluorescence slope in assay [5] was -3.7e-05 (inactive). Also, in assay [6], the slope is 0.00817 (inactive).
Take `CCOC(=O)CN1C(=O)C2(OCCCO2)c2ccccc21`: the cell count in assay [1] was 595. The inhibition in assay [1] is -18.5% (inactive); in assay [3], -39.6% (inactive); in assay [7], 1.67% (inactive); in assay [8] it was 18.4% (inactive). The inhibition of aggregation in assay [2] is 3.3% (inactive). The nuclei count is 115% in assay [2] and 96.5% in assay [3]. In assay [4], the fluorescence slope was -0.454 (inactive). Further, in assay [5], the NADPH fluorescence slope is -0.000151 (inactive). Also, the slope in assay [6] was 0.00617 (inactive).
With `COc1ccc(C(=O)CN2C3=NCCCN3c3ccccc32)cc1OC`, the cell count in assay [1] is 335. Also, the inhibition in assay [1] was -3.1% (inactive); in assay [3] it was 22.7% (inactive); in assay [7], 10.4% (inactive); in assay [8], 28.8% (inactive). In addition, the inhibition of aggregation in assay [2] was -14.2% (inactive). The nuclei count in assay [2] was determined as 76.5%; in assay [3], 93.6%. In addition, in assay [4], the fluorescence slope is -0.475 (inactive). The NADPH fluorescence slope in assay [5] was -4.1e-05 (inactive). Besides, the slope in assay [6] was 0.00312 (inactive).
As for `Cc1nc2sc(C(c3cccs3)N3CCC(C(N)=O)CC3)c(O)n2n1` (centres undefined), the cell count in assay [1] came out at 625. For the same compound, the inhibition is -3.9% (inactive) in assay [1], -47.4% (inactive) in assay [3], 14.6% (inactive) in assay [7] and 32.7% (inactive) in assay [8]. In addition, the inhibition of aggregation in assay [2] is -7.5% (inactive). For the same compound, the nuclei count was determined as 105% in assay [2] and 120% in assay [3]. In addition, the fluorescence slope in assay [4] is -0.565 (inactive). Moreover, the NADPH fluorescence slope in assay [5] was -4.6e-05 (inactive). In addition, the slope in assay [6] is 0.00644 (inactive).
Turning to `Cc1ccc2oc(C(=O)Nc3c(C)n(C)n(-c4ccccc4)c3=O)c(C)c2c1`, in assay [1], the cell count was found to be 776. Besides, the inhibition in assay [1] was -5% (inactive); in assay [3], -37.6% (inactive); in assay [7] it was -5.27% (inactive); in assay [8], 7.35% (inactive). Besides, in assay [2], the inhibition of aggregation was -1.5% (inactive). Also, the nuclei count was determined as 109% in assay [2] and 108% in assay [3]. Further, the fluorescence slope in assay [4] was -0.616 (inactive). Further, the NADPH fluorescence slope in assay [5] is -2.7e-05 (inactive). Further, in assay [6], the slope is 0.00692 (inactive).
Regarding `CSC1=C(C#N)C(c2ccc(Cl)cc2)C2=C(CC(C)(C)CC2=O)N1` (centres undefined), the cell count in assay [1] was 391. Besides, the inhibition in assay [1] is -3.3% (inactive); in assay [3], -5.3% (inactive); in assay [7], 1.71% (inactive); in assay [8], 24.5% (inactive). Further, in assay [2], the inhibition of aggregation was 29.1% (inactive). Moreover, the values for the nuclei count in assay [2] and in assay [3] were 81.5% and 108%, respectively. Further, the fluorescence slope in assay [4] was -0.416 (inactive). Moreover, the NADPH fluorescence slope in assay [5] was 5.8e-06 (inactive). The slope in assay [6] was 0.00657 (inactive).
